# Data published in paper PMC9911399, “Two distinct binding modes provide the RNA-binding protein RbFox with extraordinary sequence specificity”.
# Numbering of substitutions follows the chain as printed; changes in the protein carry UniProt numbers. Whole data set: some 16,000 sequences, median “ka relative to ugcaugu” near 0.0091, cut for the highest 2% near 0.032. Only a selection was taken, and the highest values are over-represented in it overall.
# B1: CUGCAGA (DNA:RNA)
# RNA: GGGAGACCGGAAUUCAGAUUGUCCCUGCAGAUUAAAUCCCGUCGUAGCCACCA
# DNA 1: CAATCTGAATTCCGGTCTCCC
# DNA 2: TGGTGGCTACGACGGGATT
# B2: AUUUAGA (DNA:RNA)
# RNA: B1 RNA with C25A, G27U, C28U
# DNA 1: CAATCTGAATTCCGGTCTCCC
# DNA 2: TGGTGGCTACGACGGGATT
# B3: GAACGUU (DNA:RNA)
# RNA: B1 RNA with C25G, U26A, G27A, A29G, G30U, A31U
# DNA 1: CAATCTGAATTCCGGTCTCCC
# DNA 2: TGGTGGCTACGACGGGATT
# B4: CGGCGCA (DNA:RNA)
# RNA: B1 RNA with U26G, A29G, G30C
# DNA 1: CAATCTGAATTCCGGTCTCCC
# DNA 2: TGGTGGCTACGACGGGATT
# B5: CCGCUCA (DNA:RNA)
# RNA: B1 RNA with U26C, A29U, G30C
# DNA 1: CAATCTGAATTCCGGTCTCCC
# DNA 2: TGGTGGCTACGACGGGATT
# B6: UUAGAAU (DNA:RNA)
# RNA: B1 RNA with C25U, G27A, C28G, G30A, A31U
# DNA 1: CAATCTGAATTCCGGTCTCCC
# DNA 2: TGGTGGCTACGACGGGATT
# B7: GUAUACC (DNA:RNA)
# RNA: B1 RNA with C25G, G27A, C28U, G30C, A31C
# DNA 1: CAATCTGAATTCCGGTCTCCC
# DNA 2: TGGTGGCTACGACGGGATT
# B8: UUGGCUC (DNA:RNA)
# RNA: B1 RNA with C25U, C28G, A29C, G30U, A31C
# DNA 1: CAATCTGAATTCCGGTCTCCC
# DNA 2: TGGTGGCTACGACGGGATT
# B9: UGGCUCU (DNA:RNA)
# RNA: B1 RNA with C25U, U26G, A29U, G30C, A31U
# DNA 1: CAATCTGAATTCCGGTCTCCC
# DNA 2: TGGTGGCTACGACGGGATT
# B10: CUGUGGC (DNA:RNA)
# RNA: B1 RNA with C28U, A29G, A31C
# DNA 1: CAATCTGAATTCCGGTCTCCC
# DNA 2: TGGTGGCTACGACGGGATT
# B11: UGGGCUC (DNA:RNA)
# RNA: B1 RNA with C25U, U26G, C28G, A29C, G30U, A31C
# DNA 1: CAATCTGAATTCCGGTCTCCC
# DNA 2: TGGTGGCTACGACGGGATT
# B12: CCCUGGC (DNA:RNA)
# RNA: B1 RNA with U26C, G27C, C28U, A29G, A31C
# DNA 1: CAATCTGAATTCCGGTCTCCC
# DNA 2: TGGTGGCTACGACGGGATT
# B13: UGGCUGU (DNA:RNA)
# RNA: B1 RNA with C25U, U26G, A29U, A31U
# DNA 1: CAATCTGAATTCCGGTCTCCC
# DNA 2: TGGTGGCTACGACGGGATT
# B14: GUGGCUG (DNA:RNA)
# RNA: B1 RNA with C25G, C28G, A29C, G30U, A31G
# DNA 1: CAATCTGAATTCCGGTCTCCC
# DNA 2: TGGTGGCTACGACGGGATT
# B15: CGGCUGU (DNA:RNA)
# RNA: B1 RNA with U26G, A29U, A31U
# DNA 1: CAATCTGAATTCCGGTCTCCC
# DNA 2: TGGTGGCTACGACGGGATT
# B16: CUGGCUC (DNA:RNA)
# RNA: B1 RNA with C28G, A29C, G30U, A31C
# DNA 1: CAATCTGAATTCCGGTCTCCC
# DNA 2: TGGTGGCTACGACGGGATT
# B17: UUGGCUG (DNA:RNA)
# RNA: B1 RNA with C25U, C28G, A29C, G30U, A31G
# DNA 1: CAATCTGAATTCCGGTCTCCC
# DNA 2: TGGTGGCTACGACGGGATT
# B18: GUGCUGU (DNA:RNA)
# RNA: B1 RNA with C25G, A29U, A31U
# DNA 1: CAATCTGAATTCCGGTCTCCC
# DNA 2: TGGTGGCTACGACGGGATT
# B19: CUGGCUG (DNA:RNA)
# RNA: B1 RNA with C28G, A29C, G30U, A31G
# DNA 1: CAATCTGAATTCCGGTCTCCC
# DNA 2: TGGTGGCTACGACGGGATT
# B20: CAUUUCG (DNA:RNA)
# RNA: B1 RNA with U26A, G27U, C28U, A29U, G30C, A31G
# DNA 1: CAATCTGAATTCCGGTCTCCC
# DNA 2: TGGTGGCTACGACGGGATT
# B21: UAUCCUA (DNA:RNA)
# RNA: B1 RNA with C25U, U26A, G27U, A29C, G30U
# DNA 1: CAATCTGAATTCCGGTCTCCC
# DNA 2: TGGTGGCTACGACGGGATT
# B22: GAGGAUC (DNA:RNA)
# RNA: B1 RNA with C25G, U26A, C28G, G30U, A31C
# DNA 1: CAATCTGAATTCCGGTCTCCC
# DNA 2: TGGTGGCTACGACGGGATT
# B23: GUAUACA (DNA:RNA)
# RNA: B1 RNA with C25G, G27A, C28U, G30C
# DNA 1: CAATCTGAATTCCGGTCTCCC
# DNA 2: TGGTGGCTACGACGGGATT
# B24: GUUGCGA (DNA:RNA)
# RNA: B1 RNA with C25G, G27U, C28G, A29C
# DNA 1: CAATCTGAATTCCGGTCTCCC
# DNA 2: TGGTGGCTACGACGGGATT
# B25: AUCUGUA (DNA:RNA)
# RNA: B1 RNA with C25A, G27C, C28U, A29G, G30U
# DNA 1: CAATCTGAATTCCGGTCTCCC
# DNA 2: TGGTGGCTACGACGGGATT
# B26: ACGGGUC (DNA:RNA)
# RNA: B1 RNA with C25A, U26C, C28G, A29G, G30U, A31C
# DNA 1: CAATCTGAATTCCGGTCTCCC
# DNA 2: TGGTGGCTACGACGGGATT
# B27: UGUGAUC (DNA:RNA)
# RNA: B1 RNA with C25U, U26G, G27U, C28G, G30U, A31C
# DNA 1: CAATCTGAATTCCGGTCTCCC
# DNA 2: TGGTGGCTACGACGGGATT
# B28: CCAGUCU (DNA:RNA)
# RNA: B1 RNA with U26C, G27A, C28G, A29U, G30C, A31U
# DNA 1: CAATCTGAATTCCGGTCTCCC
# DNA 2: TGGTGGCTACGACGGGATT
# B29: UCAGGUC (DNA:RNA)
# RNA: GGGAGACCGGAAUUCAGAUUGUCCUCAGGUCUUAAAUCCCGUCGUAGCCACCA
# DNA 1: CAATCTGAATTCCGGTCTCCC
# DNA 2: TGGTGGCTACGACGGGATT
# B30: GGAAAAU (DNA:RNA)
# RNA: B1 RNA with C25G, U26G, G27A, C28A, G30A, A31U
# DNA 1: CAATCTGAATTCCGGTCTCCC
# DNA 2: TGGTGGCTACGACGGGATT
# B31: CUAUCGG (DNA:RNA)
# RNA: B1 RNA with G27A, C28U, A29C, A31G
# DNA 1: CAATCTGAATTCCGGTCTCCC
# DNA 2: TGGTGGCTACGACGGGATT
# Target: T1, RBFOX1 RRM (Homo sapiens, UniProt Q9NWB1 109-208)
# T1 sequence: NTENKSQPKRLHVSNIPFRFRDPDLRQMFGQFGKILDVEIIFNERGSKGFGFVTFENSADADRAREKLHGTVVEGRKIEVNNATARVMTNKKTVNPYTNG
# Test: EMSA; HiTS-Eq, 1 nM pool, 10 min; buffer printed only for the single-RNA assays: 10 mM Tris pH 7.5, 150 mM NaCl, 3.4 mM EDTA, 0.001% NP-40, 30 C
# Settings: tags: His6 N-terminal (pET28a); label: 5' 32P
# Procedure, shortened: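 These values rest on relative association constants, computed from read-count changes of each RNA species versus the control reaction and normalised to the cognate motif. Reads came from free RNA recovered by 8% native PAGE after purified RbFox RRM (wild type or mutant) at increasing concentrations was equilibrated for 10 min in 50 µL with 1 nM of a 5′-radiolabelled pool with 7 randomized nucleotides and DNA-annealed flanks.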
row,Binder,binding signal
1,B1,0.0168 KA relative to UGCAUGU
2,B2,0.0108 KA relative to UGCAUGU
3,B3,0.0166 KA relative to UGCAUGU
4,B4,0.0121 KA relative to UGCAUGU
5,B5,0.00712 KA relative to UGCAUGU
6,B6,0.00773 KA relative to UGCAUGU
7,B7,0.0043 KA relative to UGCAUGU
8,B8,0.0219 KA relative to UGCAUGU
9,B9,0.0197 KA relative to UGCAUGU
10,B10,0.0106 KA relative to UGCAUGU
11,B11,0.0362 KA relative to UGCAUGU
12,B12,0.011 KA relative to UGCAUGU
13,B13,0.0395 KA relative to UGCAUGU
14,B14,0.0289 KA relative to UGCAUGU
15,B15,0.0179 KA relative to UGCAUGU
16,B16,0.0211 KA relative to UGCAUGU

row,Binder,binding signal
1,B17,0.0406 KA relative to UGCAUGU
2,B18,0.021 KA relative to UGCAUGU
3,B19,0.0348 KA relative to UGCAUGU
4,B20,0.00769 KA relative to UGCAUGU
5,B21,0.00279 KA relative to UGCAUGU
6,B22,0.0149 KA relative to UGCAUGU
7,B23,0.00201 KA relative to UGCAUGU
8,B24,0.0206 KA relative to UGCAUGU
9,B25,0.00557 KA relative to UGCAUGU
10,B26,0.0159 KA relative to UGCAUGU
11,B27,0.0227 KA relative to UGCAUGU
12,B28,0.00457 KA relative to UGCAUGU
13,B29,0.0155 KA relative to UGCAUGU
14,B30,0.00757 KA relative to UGCAUGU
15,B31,0.00622 KA relative to UGCAUGU
